Sm TGR inh = blocks Schistosoma mansoni thioredoxin glutathione reductase; Q962Y6; purified TGR, DTNB reduction, TNB absorbance 405 nm; AID 485364; actives 3% (n = 360,000); Potency, µM (series often up to 114 µM), for inactives: at the top dose activity change, negative = inhibition, usual class: inhibitors; note: potency is the fitted concentration of half-maximal effect; % is set by controls: 0 for no effect and ±100 for the full control effect; nearly all actives have a fitted effect of over 60% in size
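TGR 20 nM + NADPH 100 uM (dispensed conc.), cpd preinc 15 min RT; start with NADPH (500 uM addition) then DTNB (15 mM addition). Kinetic TNB absorbance, 405 nm filter. Four-parameter Hill fit across titration.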
NS1 inh = blocks influenza NS1 protein function. Potency, µM (titrated, usually from 46.1 µM), inactives show at the highest dose activity, positive = more growth. actives 0.4% (n = 270,000); calls by dose curve; note: potency is the fitted concentration of half-maximal effect; actives are rising curves; nearly all actives have a fitted effect of over 50% in size
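S. cerevisiae expressing influenza A NS1, grown in glucose, washed, then diluted 1:100 into pH 6.0 -URA galactose medium with 23 nl compound. Growth recovery read as OD600; NS1-free strain serves as control.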
Pf growth 96h = inhibits malaria parasite growth, 96 h. AID 504834. P. falciparum luciferase reporter growth, 96 h. Potency, µM (top dose mostly 28.7 µM), for inactives: top-dose activity change, negative = inhibition, hits mostly inhibitors. actives 6.9% (n = 320,000); note: potency is the fitted concentration of half-maximal effect; % is set by controls: 0 for no effect and ±100 for the full control effect
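Compounds incubated with erythrocytes infected by luciferase-expressing P. falciparum (2% hematocrit, 0.05% parasitemia final) for 96 hours, 37 C in 5% CO2. Growth inhibition scored as decreased luciferase luminescence.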
Pf growth 48h = inhibits P. falciparum growth in the first generation, 48 h | P. falciparum luciferase growth in erythrocytes, 48 h | Potency, µM (series often up to 28.7 µM), inactives show at the highest dose activity change, negative = inhibition, actives largely listed as inhibitors | actives 5.9% (n = 310,000) | AID 504832; note: potency is the fitted concentration of half-maximal effect; % is set by controls: 0 for no effect and ±100 for the full control effect
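Growth was read as firefly luciferase luminescence after a 48 h, 37 C, 5% CO2 exposure of compounds to reporter-bearing P. falciparum cultures (0.1% parasitemia, 2% hematocrit final) in Albumax-supplemented RPMI 1640.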
Shiga inhibitor = Shiga toxin inhibition | Vero cells, Shiga toxin protein synthesis inhibition reporter | inhibition, % at 38.7 µM | actives 9.2% (n = 290,000); in the data active = inhibition mostly above about 28%, no sharp cut-off; inactive = mostly below about 43%; note: 0% is about no effect
CHX counter = counter-screen for Shiga toxin inhibitors: cycloheximide protein synthesis inhibition. cell reporter, cycloheximide protein synthesis inhibition counterscreen. actives 12% (n = 300,000). AID 2314. max response, %; in the data active = max response mostly above about 13%, no sharp cut-off; inactive = mostly below about 14%; note: read at 38.3 µM for the half of the compounds with a filed dose; 0% is about no effect
Starred values were filed as active, the others as inactive; ? = inconclusive; / = no result given; [ ] = remark or other dose. A selection: hits, their analogues and other compounds. The true share with any hit is near 21%. Unless noted, calls come from the whole dose curve; as a rule, active = well fitted curve in the direction sought with a large enough effect; inconclusive = small, poorly fitted or top-dose-only effect, or another doubt; inactive = no such curve, though single readings can be large; an effect the other way counts as inactive or inconclusive.

SMILES	Sm TGR inh	NS1 inh	Pf growth 96h	Pf growth 48h	Shiga inhibitor	CHX counter
COc1ccc(C(=O)c2ccc(OC)c(N)c2)cc1N	4%	13%	/	135%	122*	50*
COc1ccc(N2CCN(C(=O)c3cc(-c4cc(OC)ccc4OC)nc4ccccc34)CC2)cc1	-2%	20%	-15%	?	-1	-1
C=CCOC(=O)C1=C(C)NC(SCC(=O)N(CC)CC)=C(C#N)C1c1ccccc1 (configuration not stated)	3%	19%	73%	?	-8	2
COc1ccc(-n2c(C)cc(/C=C3\C(=O)NN(c4ccccc4)C3=O)c2C)cc1	7%	12%	35%	-4%	50*	39*
CCOc1ccccc1N1CC(C(=O)Nc2ccc3c(c2)OCCO3)CC1=O (configuration not stated)	-5%	0%	-27%	0%	48	18
CCCC(=O)OC1(C(=O)CO)CCC2C3CCC4=CC(=O)CCC4(C)C3C(O)CC21C (configuration not stated)	/	/	/	/	11	2
CC(C)c1cccc(OCCCCN(C)C)c1	-3%	/	2%	-11%	-4	17
CC(=O)c1cccc(NC(=O)/C(=C/c2ccncc2)NC(=O)c2ccccc2)c1	-8%	-2%	-17%	23%	15	-4
O=C(Nc1cccc(C(F)(F)F)c1)C1CC(=O)N(CCc2ccccc2)C1 (configuration not stated)	-2%	/	-4%	?	/	/
CC(C)CN1C(=O)C(=O)N(CC(=O)NC(C)CCc2ccccc2)C1=O (configuration not stated)	-5%	/	-2%	0%	/	/
COc1ccc(/C=C2\SC(=O)N(CC(=O)NCCCn3ccnc3)C2=O)cc1	-21%	-5%	40%	85%	19*	65*
O=C(Nc1cc(S(=O)(=O)N2CCOCC2)ccc1Cl)c1ccc(=O)[nH]c1	-3%	/	1%	31%	/	/
O=C(CSc1nnc2ccccn12)Nc1ccccc1C(=O)O	1%	/	1%	33%	-6	0
O=C1CC(c2ccc(Cl)cc2)CC(O)=C1C=NCc1ccc(Cl)c(Cl)c1 (configuration not stated)	-1%	3%	/	17%	-10	-2
COc1cc(OC)cc(C(=O)Nc2ccc3nc(N4CCCCC4)cc(C)c3c2)c1	3%	/	/	/	/	/
Cc1ccccc1OCc1nc(-c2cccnc2)no1	40µM*	5%	?	3%	-2	-5
O=C(/C=C/c1ccc(F)cc1)c1ccc(N2CCOCC2)cc1	9%	-4%	43%	117%	14	4
CCOc1ccc(-c2cc(C(=O)Nc3ccc4c(c3)OCCO4)c3ccccc3n2)cc1	-16%	-3%	31%	108%	52*	23*
Cc1nc2ccc(NC(=O)C3COc4ccccc4O3)cc2s1 (configuration not stated)	-3%	0%	117%	183%	85*	41*
O=[N+]([O-])c1c(NCCCO)cc(Sc2ccc(Cl)cc2)c2nonc12	5.6µM*	5%	37%	?	9	-1
S=C(NCCc1ccccc1)Nc1ccc(Br)cn1	?	-3%	8.3µM*	-2%	25	1
COc1cc2c(cc1OC)CN(C(=O)c1cc(C3CC3)nn1-c1ccccc1)CC2	-12%	/	5.9µM*	?	/	/
CCOC(=O)c1cnc2ccccc2c1NCCc1ccc(OC)c(OC)c1	6%	-1%	1.7µM*	12µM*	-23	-2
O=C(Nc1nc2c(s1)CCCCCC2)Nc1ccc(F)cc1F	0%	/	/	/	/	/
CCOC(=O)c1c(C)oc2nc(C)nc(N3CCN(c4cc(Cl)ccc4C)CC3)c12	5%	/	/	/	/	/
SMILES	Sm TGR inh	NS1 inh	Pf growth 96h	Pf growth 48h	Shiga inhibitor	CHX counter
Cc1nc2sc3c(c2c(=O)n1/N=C/c1cccnc1)CCCC3	5%	/	?	?	-6	-2
CC1C(=O)N2CCCc3cc(NC(=O)C(=O)NCCN4CCOCC4)cc1c32 (configuration not stated)	-12%	/	25%	20%	/	/
COc1ccc(Cn2ccc3nc(C)c(C(=O)N4CCN(c5ccccc5OC)CC4)cc3c2=O)cc1	0%	/	/	/	/	/
O=C(c1cccc(-c2nnc(-c3ccccc3)o2)c1)N1CCCCC1	0%	-34%	-1%	-15%	66*	51*
COc1ccc(-c2cc(C(=O)N/N=C/c3ccc4c(c3)OCO4)c3ccccc3n2)c(OC)c1	13%	3%	?	?	-11	1
O=C(O)c1cc2c(=O)c3ccccc3oc2nc1C(F)(F)F	6%	4%	39%	37%	-6	-4
COc1ccc(CCN2C(=O)N(c3ccc(F)cc3)C(=O)C2CC(=O)Nc2ccccc2)cc1 (configuration not stated)	-23%	/	/	/	/	/
CCCc1nc([N+](=O)[O-])c(S(=O)(=O)c2ccccc2)n1CC(C)C	0.89µM*	-4%	12µM*	9.3µM*	-5	-3
CC1=CC(C)(C)N=C(Nc2ccc(C)cc2)S1	-24%[11.4 µM]	-12%	10µM*	/	44	50*
CCN(CC)c1nc2n(c(=O)n1)CCO2	13%	-4%	86%	20%	-5	-2
O=S(=O)(Cc1cc(NCc2ccccc2)nc(-c2ccccn2)n1)c1ccccc1	30%	/	8.3µM*	?	-10	4
COC(=O)CCc1c(C)nn(-c2ccccc2)c1C	34%	-13%	/	19%	64*	25*
Cc1cccc(C(=O)O/N=C(\N)c2ccc(Cl)cc2)c1	0%	-36%	200%	66%	71*	56*
CC(C)Oc1ccc(C2CC(=O)NC2=O)cc1 (configuration not stated)	-20%	12%	4.1µM*	24%	-11	12
Cc1cc(-c2ccc(S(=O)(=O)N3CCN(c4ccccc4F)CC3)s2)on1	3%	-6%	?	-17%	-5	-4
Cc1ccc(/C=N/NC(=O)c2csc3c2CCCC3)cc1	0%	-12%	69%	41%	101*	27*
O=C(C1=C[C@H](c2ccc(Br)cc2)C[C@H](OCCCCO)O1)N1CCOCC1	35µM*	-2%	0%	-2%	31	12*
COCCNC(=O)c1ccccc1NC(=O)Nc1ccccc1	/	3%	7.4µM*	30%	-6	6
COc1ccccc1CNC(=O)C(=O)NCC(c1cccnc1)N1CCN(c2ccccc2)CC1 (configuration not stated)	1%	/	/	/	/	/
COC(=O)c1ccc(C2C(C#N)=C(N)Oc3cc(N)ccc32)cc1 (configuration not stated)	-3%	9%	12µM*	-21%	-15	2
C#CCn1cc(/C=N/Nc2nc3ccccc3[nH]2)c2ccccc21	6%	?	7%	?	81*	54*
